Measurements from the supplement of paper PMC6992640.
Counter-ions that a name gives are not always drawn. ± gives the standard deviation of the averaged measurements.

Key:
Assay in all cases: cell viability (% of vehicle); higher = less cytotoxic
Settings in all cases: 10 µM; 72 h
HCI01 = system: HCI01 (cells of a triple-negative basal-like breast cancer xenograft)
HCI03 = system: HCI03 (cells of an ER-positive luminal breast cancer xenograft)
HCI09 = system: HCI09 (cells of a triple-negative luminal androgen receptor type breast cancer xenograft)
HCI11 = system: HCI11 (cells of an ER-positive luminal breast cancer xenograft)
HCI13 = system: HCI13 (cells of an ER-positive luminal breast cancer xenograft)
HCI16 = system: HCI16 (cells of a triple-negative basal-like breast cancer xenograft)
UCD52 = system: UCD52 (cells of a triple-negative basal-like breast cancer xenograft)
WHIM2 = system: WHIM2 (cells of a triple-negative basal-like breast cancer xenograft)
WHIM30 = system: WHIM30 (cells of a triple-negative basal-like breast cancer xenograft)
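Further: PDX cells carrying CMV promoter-driven luciferase, viability read as total photon flux per second by IVIS imaging following D-luciferin, vehicle control 0.1% DMSO.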

Row | SMILES | cell viability (HCI01) | cell viability (HCI03) | cell viability (HCI09) | cell viability (HCI11) | cell viability (HCI13) | cell viability (HCI16) | cell viability (UCD52) | cell viability (WHIM2) | cell viability (WHIM30)
1 | Cn1c(=O)cc(N2CCCC(N)C2)n(Cc2cc(F)ccc2C#N)c1=O (stereo unspecified) [Trelagliptin] | 111 ± 7 | 116 | 112 ± 6.1 | 111 | 104 ± 1.3 | 95.2 | 96.2 ± 11 | 96.8 ± 4.5 | 121 ± 13
2 | Cl.O=C1CC2(CCCC2)CC(=O)N1CCCCN1CCN(c2ncccn2)CC1 [Buspirone HCl] | 110 ± 16 | 95.5 | 91.3 ± 8.6 | 101 | 76.7 ± 2 | 119 | 106 ± 3.5 | 104.3 ± 0.12 | 90.4 ± 8.1
3 | Cl.NC12CC3CC(CC(C3)C1)C2 [Amantadine HCl] | 136 ± 17 | 117 | 104 ± 1.4 | 98.7 | 120 ± 7.4 | 132 | 93.3 ± 2.1 | 107 ± 17 | 105 ± 1.4
4 | CCCN1CCCCC1C(=O)Nc1c(C)cccc1C.Cl.O (stereo unspecified) [Ropivacaine hydrochloride monohydrate] | 86.9 ± 16 | 116 | 105 ± 16 | 96.1 | 110.3 ± 0.64 | 117 | 96.2 ± 12 | 90.8 ± 14 | 100 ± 9.1
5 | COc1cc(NS(=O)(=O)c2ccc(N)cc2)nc(OC)n1 [Sulfadimethoxine] | 91.8 ± 17 | 155 | 103 ± 14 | 103 | 116 ± 1.2 | 118 | 112 ± 5.2 | 86.1 ± 9.4 | 172 ± 27
6 | OC(CCCN1CCCCC1)(c1ccccc1)c1ccccc1 [Diphenidol HCl] | 117 ± 19 | 139 | 107 ± 12 | 82.5 | 88.1 ± 2.6 | 118 | 101 ± 25 | 108 ± 9.6 | 113 ± 11
7 | Cc1ccc(NC(=O)C2(c3ccc4c(c3)OC(F)(F)O4)CC2)nc1-c1cccc(C(=O)O)c1 | 104 ± 31 | 89.5 | 78.15 ± 0.74 | 101 | 66 ± 2.5 | 103 | 86.82 ± 0.29 | 92.4 ± 28 | 157 ± 13
8 | Cc1c(NC(=O)c2cccnc2)c(=O)n(-c2ccccc2)n1C [Nifenazone] | 115 ± 12 | 95.9 | 116 ± 42 | 114 | 103 ± 10 | 122 | 96.7 ± 4.5 | 93.9 ± 16 | 128 ± 6
9 | O=C1OC(C(O)CO)C([O-])=C1O.[Na+] (stereo unspecified) [Sodium ascorbate] | 94.7 ± 14 | 87 | 90.3 ± 1.3 | 87 | 52 ± 6.5 | 92.3 | 77.3 ± 8.9 | 115 ± 31 | 120 ± 3
10 | CC(C)NCC(O)c1ccc(O)c(O)c1.Cl (stereo unspecified) [Isoprenaline HCl] | 95.7 ± 15 | 108 | 87.2 ± 13 | 90.3 | 76.2 ± 2 | 122 | 91.9 ± 9.1 | 77.2 ± 5.8 | 113 ± 7.1
11 | CO/N=C(\C(=O)N[C@@H]1C(=O)N2C(C(=O)[O-])=C(COC(C)=O)CS[C@H]12)c1csc(N)n1.[Na+] [Cefotaxime (sodium salt)] | 94.8 ± 14 | 121 | 105 ± 3.7 | 74.9 | 155 ± 13 | 107 | 116.5 ± 0.35 | 99.12 ± 0.99 | 136.3 ± 0.17
12 | C[N+]1(C)CCC(OC(=O)C(O)(c2ccccc2)C2CCCC2)C1.[Br-] (stereo unspecified) [Glycopyrrolate] | 110 ± 5.3 | 152 | 123 ± 51 | 99.3 | 117 ± 12 | 94.8 | 95.6 ± 5.1 | 100 ± 5.2 | 83.6 ± 6.5
13 | CN(C)CCC=C1c2ccccc2COc2ccc(CC(=O)O)cc21.Cl [Olopatadine HCl] | 122 ± 18 | 130 | 101 ± 9.1 | 97.6 | 182 ± 38 | 99.1 | 81.6 ± 14 | 87.1 ± 13 | 108 ± 4.9
14 | CC1(C)SC2C(NC(=O)C(N)c3ccccc3)C(=O)N2C1C(=O)O.O.O.O (stereo unspecified) [Ampicillin Trihydrate] | 138 ± 26 | 124 | 94.6 ± 8.1 | 110 | 143 ± 7.4 | 120 | 82 ± 7.2 | 103 ± 2.1 | 95.8 ± 2.6
15 | NCC1OC(OC2C(CO)OC(OC3C(O)C(N)CC(N)C3OC3OC(CO)C(O)C(O)C3N)C2O)C(N)C(O)C1O.O=S(=O)(O)O (stereo unspecified) [Paromomycin Sulfate] | 125 ± 32 | 133 | 88.3 ± 10 | 95 | 86.8 ± 14 | 129 | 91.82 ± 0.62 | 131 ± 48 | 111 ± 8
16 | CCCCCOc1ccc(-c2cc(-c3ccc(C(=O)NC4CC(O)C(O)NC(=O)C5C(O)C(C)CN5C(=O)C(C(O)CC(N)=O)NC(=O)C(C(O)C(O)c5ccc(O)c(OS(=O)(=O)[O-])c5)NC(=O)C5CC(O)CN5C(=O)C(C(C)O)NC4=O)cc3)no2)cc1.[Na+] (stereo unspecified) [Micafungin sodium] | 104 ± 7.9 | 96.4 | 85.7 ± 5.6 | 92.6 | 113 ± 4 | 93.3 | 75.7 ± 12 | 39.4 ± 2.2 | 99 ± 12
17 | CN(CC/C=C1C2=CC=CC=C2C=CC3=CC=CC=C3\1)C.Cl [Cyclobenzaprine HCl] | 98.1 ± 17 | 95.1 | 73.5 ± 0.81 | 84.5 | 131 ± 4.4 | 92.3 | 76.4 ± 0.93 | 89.6 ± 14 | 89.9 ± 1.5
18 | O=C1CCc2cc(OCCCCc3nnnn3C3CCCCC3)ccc2N1 [Cilostazol] | 133 ± 7.6 | 125 | 78.2 ± 12 | 106 | 126 ± 24 | 93.7 | 80.8 ± 7.3 | 191 ± 27 | 125 ± 25
19 | CN1C2CCC1CC(OC(c1ccccc1)c1ccccc1)C2.CS(=O)(=O)O (stereo unspecified) [Benztropine mesylate] | 189 ± 60 | 108 | 110 ± 13 | 94 | 120 ± 14 | 125 | 80.4 ± 7.7 | 83.4 ± 12 | 141 ± 1.6
